Screens as filed in PubChem.
In the library only some 0.97% were active in any assay of this set; here they are far more common.
RecA splice inh: blocks M. tuberculosis RecA intein splicing | hit rate 0.75% among 290,000 | inhibition, % (concentration not given with the values) | P9WHJ3 | cell-free RecA intein splicing, fluorescence; in the data active = inhibition above about 30%; inconclusive = no clear call, values can overlap the other calls;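 also: 0% = vehicle wells and 100% = reference inhibitor control wells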
TcdB inh: inhibitors of Clostridioides difficile toxin B glycohydrolase; P18177; TcdB glycohydrolase enzymatic assay, plate reader; inhibition, % at 9.99 µM; hit rate 0.24% among 350,000; AID 652162; in the data active = inhibition above about 10%
UGM FP inh: Mtb UDP-galactopyranose mutase inhibition. P9WIQ1. purified UGM, fluorescence polarization probe displacement. inhibition, % at 10 µM. hit rate 0.06% among 320,000. AID 504406; in the data active = inhibition above about 10%, passing the limit was not always enough; inconclusive = no clear call, values can overlap the other calls
Mtb bLac sens: beta-lactam sensitization of Mtb H37Rv. inhibition, % at 25 µM. hit rate 0.27% among 330,000. M. tuberculosis H37Rv growth with meropenem, percent inhibition;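 also: growth measured after seven days incubation then overnight dye step; 0% = bacteria only wells and 100% = bacteria with antibiotic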
Rv3671c inh: Rv3671c (M. tuberculosis) protease inhibition; hit rate 0.048% among 320,000; AID 2606; inhibition, % at 5.96 µM; in the data active = inhibition above about 38%;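 also: extracellular domain of Rv3671c used as enzyme; 0% = enzyme with DMSO and 100% = no enzyme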
Target sequence (P9WHR9 whole entry, looked up, the tested form may be a part): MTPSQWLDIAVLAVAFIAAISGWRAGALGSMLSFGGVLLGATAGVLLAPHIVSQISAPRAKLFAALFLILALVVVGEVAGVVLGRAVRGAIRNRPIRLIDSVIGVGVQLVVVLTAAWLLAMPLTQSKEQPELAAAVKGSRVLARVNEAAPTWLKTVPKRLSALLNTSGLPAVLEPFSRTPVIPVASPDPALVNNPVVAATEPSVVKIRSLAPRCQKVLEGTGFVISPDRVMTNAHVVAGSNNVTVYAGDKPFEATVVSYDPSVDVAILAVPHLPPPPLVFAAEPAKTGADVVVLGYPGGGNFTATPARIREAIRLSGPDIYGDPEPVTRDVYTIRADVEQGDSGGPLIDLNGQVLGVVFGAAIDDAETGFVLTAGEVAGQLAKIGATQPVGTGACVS
MazEF act: activators of E. coli MazEF toxin-antitoxin RNase; P0AE70; FAM/BHQ RNA-DNA oligo cleavage fluorescence, 5 h; activation, % at 20 µM; hit rate 0.32% among 350,000; in the data active = activation above about 50%
Target sequence (P0AE70 whole entry, looked up): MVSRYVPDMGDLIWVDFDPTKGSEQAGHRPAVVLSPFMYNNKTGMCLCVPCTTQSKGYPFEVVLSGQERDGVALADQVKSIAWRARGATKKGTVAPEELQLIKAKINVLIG
GFP chromo cs: counter-screen GFP chromophore formation inhibition | shares compounds with RecA splice inh | cell-free GFP chromophore formation, fluorescence | EC50, µM | hit rate 83% among 2,100
Rv3671c confirm: Rv3671c protease inhibition, confirmation; hit rate 40% among 140; shares compounds with Rv3671c inh; inhibition, % at 5.96 µM; AID 2761; in the data active = inhibition above about 38%
DNA intercal FP: counter-screen: DNA intercalators; AC50, µM; AID 463198; acridine orange-DNA binding, fluorescence polarization; shares compounds with UGM FP inh; hit rate 60% among 35;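 active = fitted AC50 no greater than ten times the top concentration tested, cut at about 17 µM in these data; inconclusive = flat fit with 30 to 70% signal change, or an unreliable fit; inactive = AC50 beyond ten times the top concentration tested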
The depositor's hits bear a star; i = inactive; ? = inconclusive; . = no result shown. Unless noted, no rule for the calls is given here.

SMILES	RecA splice inh	TcdB inh	UGM FP inh	Mtb bLac sens	Rv3671c inh	MazEF act	GFP chromo cs	Rv3671c confirm	others
Cc1cc(OC(=O)c2ccco2)c2c3c(c(=O)oc2c1)CCCC3	0.8	.	-1.6	99.9	59.5*	5.4	.	73.3*
CCCNC(=O)C[C@H]1CC[C@@H]2[C@H](COc3ccc(NC(=O)c4cccc(OC)c4)cc3C(=O)N2C)O1	.	6.3	.	.	.	.	.	.
O=C(O)C1Nc2c(O)cc(Cl)c([N+](=O)[O-])c2C2C=CCC12 (configuration not stated)	42.8*	-1.0	1.3	6.7	49.2*	-29.2	13.1*	18.1
N#CC1=C(N)Oc2n[nH]c(-c3cccnc3)c2C1c1ccc([N+](=O)[O-])o1 (configuration not stated)	28.8	-0.8	-0.3	100.4	-0.3	-3.3	.	.
CNc1ccc2c3c(cccc13)C(=O)N(C)C2=O	-294.7	-1.6	?	4.8	76.8*	.	.	68.8*
COc1ccc2noc3c2c1C(=O)c1ccccc1-3	59.9*	2.0	83.9*	63.6	5.6	.	10.1*	.	DNA intercal FP=3.07*
CC1=NNC(=O)C1C(c1ccc(Cl)cc1)C(C#N)C#N (configuration not stated)	84.8*	-0.1	-1.8	-9.4	-6.4	12.5	11.2*	.
COc1ccc(N=Nc2ccc3ccccc3c2)c(O)c1	-1.3	-0.1	-0.2	51.4	0.0	44.0	.	.
NC(=O)[C@H](Cc1cc2ccccc2s1)NC(=O)[C@@H]1CC2(CC(c3cccc(NC(=O)[C@@H]4CCC(=O)N4)c3)=NO2)CN1C(=O)/C=C/Sc1ccccc1 (some centres not stated)	7.9	-0.4	1.2	88.0	-96.4	-8.0	.	.
Cc1cc(O)ccc1N=Cc1c(C(F)(F)F)[nH][nH]c1=O	-5.6	15.1*	5.1	1.5	98.7*	-2.1	.	-4.1
CCOC(=O)C1=C(NC(=S)NC(=O)c2ccccc2)c2ccccc2CC1C(C)C (configuration not stated)	4.5	.	-6.3	-3.4	54.6*	-1.1	.	-12.1
O=C(C[C@@H]1C=C[C@@H](NC(=O)C2CC2)[C@H](CO)O1)NCc1ccccc1Cl	.	-0.1	.	.	.	.	.	.
C[C@@H]1CCCCO[C@@H](CN(C)C(=O)Nc2ccc3c(c2)OCO3)[C@H](C)CN([C@@H](C)CO)C(=O)c2cc(NS(C)(=O)=O)ccc2O1	.	-1.6	.	.	.	.	.	.
Cc1sc(-c2ccncc2)nc1OC(=O)c1ccccc1	1.0	.	2.4	27.4	44.1*	17.1	.	60.9*
CN1CCN(c2ccc([N+](=O)[O-])c3no[n+]([O-])c23)CC1	86.0*	0.6	1.9	98.8	-35.2	-519.9	>38	.
N#Cc1cccc(-c2ccc(C3[C@H]4CNC[C@@H]3N4S(=O)(=O)c3cccc(F)c3)cc2)c1 (some centres not stated)	.	-0.4	.	.	.	.	.	.
O=C(Cc1cccs1)N/N=C\c1ccc(O)cc1	-1.0	.	-0.8	-5.8	1.9	0.8	.	.
CCC(=O)N(C)C[C@H]1Oc2ncc(-c3ccc(C)cc3)cc2C(=O)N([C@H](C)CO)C[C@H]1C	.	-2.0	.	.	.	.	.	.
Cc1ccccc1NC(=O)C[C@H]1CC[C@H]2[C@@H](COc3ccc(NC(=O)C4CCC4)cc3C(=O)N2C)O1	.	0.4	.	.	.	.	.	.
Nc1ccc(O)c2c1C(=O)c1ccccc1C2=O	41.6*	1.1	3.5	2.9	56.2*	-135.7	.	38.2*
CCCn1nc([N+](=O)[O-])c(C(C#N)c2nc3ccccc3s2)c(Cl)c1=O (configuration not stated)	81.4*	.	0.5	59.0	39.5*	-3.0	6.12*	31.4
Cc1ccc(-n2[nH]c(C)c(/C=N/NC(=O)c3ccc(O)cc3O)c2=O)cc1	10.5	.	5.7	5.5	28.0	-8.0	.	.
C[n+]1c2ccccc2nc2ccc(NCCO)cc21	64.0*	3.8	0.1	99.1	43.5*	-34.8	11.8*	41.9*
O=C(NC(=S)NNC(=O)c1ccccc1O)c1cccnc1	3.3	2.0	1.8	6.4	46.7*	-3.4	.	43.8*
O=C(N[C@@H]1CC[C@@H](CCNC(=O)C2CCC2)O[C@@H]1CO)c1ccncc1	.	0.1	.	.	.	.	.	.
SMILES	RecA splice inh	TcdB inh	UGM FP inh	Mtb bLac sens	Rv3671c inh	MazEF act	GFP chromo cs	Rv3671c confirm	others
O=S(=O)(c1ccc(Cl)cc1)c1cnc2ccccc2n1	27.1	1.0	-1.8	96.6	-4.0	-0.5	.	.
COc1ccc2nc3cc(Cl)ccc3c(Nc3cc(C(C)C)c(O)cc3C)c2c1	73.5*	0.8	1.3	100.2	40.3*	-6.2	0.754*	46.0*
COCC(=O)N1CC[C@H]2[C@@H]1c1cc(-c3cccc(OC)c3)ccc1N(C)[C@H]2CO	.	-0.5	.	.	.	.	.	.
C[C@@H]1CN([C@H](C)CO)C(=O)c2cc(NC(=O)Nc3ccccc3)ccc2O[C@@H](C)CCCCO[C@@H]1CN(C)C(=O)C1CCCCC1	.	-0.3	.	.	.	.	.	.
CCCc1cc2c(=O)c(-c3cscn3)c(C(=O)OCC)oc2cc1O	2.4	1.6	0.3	4.5	-9.0	-12.1	.	.
CCCC(=O)OCCNc1cc(SCc2ccco2)c2nonc2c1[N+](=O)[O-]	79.1*	.	3.1	100.1	-17.8	-0.2	8.57*	.
CNc1ccc2nc3ccccc3[n+](C)c2c1	44.5*	-1.6	2.2	99.2	107.5*	-50.5	16.6*	82.5*
C=CCn1cc(/C=N/Nc2nc3ccccc3[nH]2)c2ccccc21	26.4	2.1	0.5	91.3	40.0*	10.4	.	68.2*
Cc1onc(-c2ccccc2)c1-c1nc2ccccc2c(=O)o1	31.8*	.	4.3	9.8	48.9*	-9.3	2.29*	62.5*
CCOc1cc(C(c2c(C)[nH][nH]c2=O)c2c(C)[nH][nH]c2=O)ccc1OS(=O)(=O)c1ccc(C)cc1	97.4*	.	0.3	-0.9	-7.5	-8.4	0.493*	.
CN(C)CCCNC(=O)C[C@@H]1CC[C@H]2[C@@H](COc3ccc(NC(=O)c4cccc(F)c4)cc3C(=O)N2C)O1	.	0.2	.	.	.	.	.	.
COc1cccc(CSc2nc3ccncc3[nH]2)c1	-4.3	-2.2	-4.9	3.6	182.6*	-2.1	.	-0.7
O=C1C=C(Nc2ccc(F)cc2)c2ccccc2C1=O	.	1.8	0.8	98.5	-99.6	4.5	.	.
O=C(C[C@H]1CC[C@H](NC(=O)c2cnccn2)[C@H](CO)O1)NCc1ccccc1F	.	1.3	.	.	.	.	.	.
N#CC1=C(N)N(c2ccccc2)C(c2ccccc2)C1(C#N)C#N (configuration not stated)	43.4*	.	2.8	18.9	12.0	8.8	30.8*	.
C[C@@H]1CN([C@H](C)CO)S(=O)(=O)c2ccc(C#CC3CCCC3)cc2O[C@@H]1CN(C)C(=O)C1CC1	.	-2.0	.	.	.	.	.	.
COC(=O)c1cc2nc(-c3ccccc3)cc(C)n2n1	.	.	0.3	-5.5	2.0	1.1	.	.
CC(=O)N(C)C[C@@H]1Oc2ncc(-c3ccc(F)cc3)cc2C(=O)N([C@H](C)CO)C[C@H]1C	.	0.5	.	.	.	.	.	.
